High-throughput results: PubChem, Broad Institute
Shown are actives, neighbours in structure and some others; about 6.7% of the full set was active somewhere.
Tcruzi prolif – inhibitors of T. cruzi proliferation; T. cruzi beta-gal in NIH3T3, GalScreen luminescence, 90 h; 77,000 tested, 5.9% active; inhibition, % at 8.34 µM;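 active = mean inhibition above about 93%, with at least 55% of replicates each passing it, limit read from the data, passing the limit was not always enough; inconclusive = only one of those two conditions holds; inactive = neither condition holds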
C diff HTS – inhibitors of Clostridium difficile growth | Clostridium difficile clinical isolate growth, OD600, 24 h; stronger effect = lower value | 86,000 tested, 0.25% active | growth activity, negative = inhibition, % at 16 µg/mL (by protocol);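 active = mean growth activity at or below -80% and every replicate also at or below -80%; inconclusive = mean at or below -80% but some replicate above -80%; inactive = mean growth activity above -80%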;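 note: 0% = DMSO wells and -100% = levofloxacin 16 µg/mL wells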
Pf Dd2 inh – inhibitors of Plasmodium falciparum Dd2 growth | P. falciparum Dd2 growth, SYBR Green, 72 h; stronger effect = lower value | activity change, % at 10 µM | 94,000 tested, 2.3% active; in the data active = activity change below about -80%; inconclusive = no clear call, values can overlap the other calls
* hit, by the source's call; ? = inconclusive; / = not tested or not shown; ! = not active in a repeat.

SMILES	Tcruzi prolif	C diff HTS	Pf Dd2 inh
COc1ccc2c3c([nH]c2c1)[C@H](CO)N(CC1CC1)CC31CCN(S(=O)(=O)c2cccc(F)c2)CC1	/	8	-90*
CO[C@H]1CN(C)C(=O)c2ccc(NC(=O)Nc3ccc(C(F)(F)F)cc3)cc2OC[C@@H](C)NC[C@@H]1C	35	/	-76
COc1ccc(NC(=O)N2CCCCN3[C@@H](CO)[C@@H](c4ccc(C#Cc5ccccc5)cc4)[C@@H]3C2)cc1	70	-97*	-37
O=C(c1cnccn1)N1CC[C@H]2[C@H](CO)Nc3ccc(C#Cc4cccnc4)cc3[C@H]21	3	0	-9
CNC[C@@H]1Oc2ccc(NS(=O)(=O)c3cn(C)cn3)cc2CC(=O)N([C@H](C)CO)C[C@@H]1C	98*	0	6
C[C@H]1CN([C@@H](C)CO)C(=O)c2cccc(NC(=O)Nc3ccc4c(c3)OCO4)c2O[C@H]1CN(C)S(=O)(=O)c1ccc(F)cc1	-49	17	-13
COc1ccc2c3c([nH]c2c1)[C@H](CO)N(Cc1ccc(F)cc1)CC31CCN(C(C)=O)CC1	/	5	-89*
CCCC(=O)Nc1ccc2c(c1)OC[C@@H](C)N(C(=O)Cc1ccccn1)C[C@@H](C)[C@H](OC)CN(C)C2=O	15	/	30
C[C@H](CO)N1C[C@H](C)[C@H](CN(C)Cc2cccnc2)Oc2ncc(C#CCc3ccccc3)cc2C1=O	71	-6	-56
COc1ccc(NC(=O)Nc2ccc3c(c2)CC(=O)N([C@@H](C)CO)C[C@@H](C)[C@@H](CN(C)CC2CC2)O3)cc1	29	-2	-83*
COc1ccc(S(=O)(=O)N(C)C[C@@H]2OCCCC[C@@H](C)Oc3ccc(NC(=O)Nc4ccc(F)cc4)cc3C(=O)N([C@@H](C)CO)C[C@@H]2C)cc1	54	6	-81*
CN1CCN(C(=O)c2cc3c(c(-c4cccc(-c5ccc(C(=O)N(C)C)cc5)c4)n2)[C@H](CCO)N([S@@](=O)C(C)(C)C)C3)CC1	-19	/	7
C[C@H]1CN([C@@H](C)CO)C(=O)c2c(c3ccccc3n2C)-c2ccccc2CO[C@H]1CN(C)C(=O)Nc1ccccc1C(F)(F)F	/	0	-84*
COc1ccc(S(=O)(=O)N(C)C[C@H]2Oc3c(NC(=O)CCCCCC(=O)Nc4ccccc4N)cccc3C(=O)N([C@@H](C)CO)C[C@H]2C)cc1	/	-6	-92*
C[C@@H]1CN([C@@H](C)CO)S(=O)(=O)c2ccc(C#Cc3ccc(F)cc3)cc2O[C@H]1CN(C)C	-46	-2	3
C[C@@H]1CN([C@H](C)CO)C(=O)c2cc(NC(=O)CCCN(C)C)ccc2O[C@@H](C)CCCCO[C@H]1CN(C)Cc1ccc(C(F)(F)F)cc1	77	5	-86*
O=C(C1CCOCC1)N1CC[C@@H]2[C@@H](CO)Nc3ccc(-c4cccc(F)c4)cc3[C@@H]21	58	-6	-15
COc1ccc(CN(C)C[C@@H]2Oc3ccc(NC(=O)Cc4cn(C)c5ccccc45)cc3C(=O)N([C@@H](C)CO)C[C@H]2C)cc1	39	-4	-30
COc1cccc(NC(=O)N(C)C[C@H]2Oc3cc(-c4ccccc4OC)ccc3S(=O)(=O)N([C@H](C)CO)C[C@@H]2C)c1	/	-1	-17
COCC#Cc1ccc2c(c1)O[C@@H](CN(C)Cc1ccc3c(c1)OCO3)[C@@H](C)CN([C@H](C)CO)S2(=O)=O	/	0	-59
COc1ccc2c3c([nH]c2c1)[C@H](CO)N(C(=O)CN1CCOCC1)CC31CCN(C)CC1	/	-3	69
C[C@@H]1CN([C@H](C)CO)C(=O)c2cc(NC(=O)c3ccncc3)ccc2O[C@H]1CN(C)Cc1ccc2c(c1)OCO2	20	-2	-4
C[C@H](CO)N1C[C@H](C)[C@@H](CN(C)C(=O)c2ccncc2)OCCCC[C@H](C)Oc2ccc(NC(=O)Cc3ccccc3)cc2C1=O	13	3	-27
CC(C)NC(=O)N(C)C[C@H]1Oc2cc(C#Cc3ccccn3)ccc2S(=O)(=O)N([C@@H](C)CO)C[C@H]1C	48	-3	-23
O=C(C[C@H]1CC[C@@H]2[C@H](COC[C@@H](O)CN2C(=O)c2ccccc2F)O1)N1CCCCC1	17	/	17
SMILES	Tcruzi prolif	C diff HTS	Pf Dd2 inh
COc1ccc2c3c(n(C)c2c1)[C@@H](CO)N(Cc1ccccc1F)CC31CCN(C(=O)C2CC2)CC1	/	4	-60
C[C@H](CO)N1C[C@H](C)[C@H](CN(C)C(=O)Nc2cccc3ccccc23)OCCCC[C@H](C)Oc2ccc(NC(=O)Nc3cccc4ccccc34)cc2C1=O	27	/	6
CS(=O)(=O)N1[C@@H]2Cn3c(ccc(-c4cccc(F)c4)c3=O)[C@H]1[C@@H](C(=O)N1CCOCC1)[C@@H]2CO	-3	-3	18
CCC(=O)N(C)C[C@H]1Oc2cc(C#Cc3ccccc3)ccc2S(=O)(=O)N([C@@H](C)CO)C[C@@H]1C	/	1	-83*
O=C(NCc1ccc(F)cc1)[C@@H]1N[C@@H]2c3ccc(-c4ccccc4)c(=O)n3C[C@@H]2[C@H]1CO	63	-2	/
CCCN(C)C[C@H]1OCCCC[C@H](C)Oc2ccc(NS(=O)(=O)c3ccc(C)cc3)cc2C(=O)N([C@H](C)CO)C[C@H]1C	81	8	-86*
O=C(Nc1cccc(Cl)c1)N1[C@@H]2CNC[C@H]1C2c1ccc(/C=C/c2ccccc2)cc1 (stereo not given in full)	/	-95*!	-68
C[C@@H]1CN([C@H](C)CO)C(=O)c2cc(-c3cccnc3)cnc2O[C@@H]1CN(C)C(=O)C1CCC1	27	-2	19
C[C@@H]1CCCCO[C@@H](CN(C)Cc2ccc(Cl)c(Cl)c2)[C@H](C)CN([C@@H](C)CO)C(=O)c2cc(NC(=O)Nc3ccc(C(F)(F)F)cc3)ccc2O1	72	16	-85*
Fc1ccccc1-c1ccc(C2[C@@H]3CN(Cc4ccccc4)C[C@H]2N3)cc1 (stereo not given in full)	/	-98*	-32
CCNC(=O)Nc1ccc2c(c1)C(=O)N(C)[C@@H]1CC[C@@H](CC(=O)N[C@H](C)c3ccccc3)O[C@H]1CO2	42	1	/
O=C(C[C@@H]1C[C@@H]2c3cc(NC(=O)NC4CCCC4)ccc3O[C@@H]2[C@H](CO)O1)NCc1ccc(-c2ccccc2)cc1	94	-3	-32
C[C@@H]1CN([C@@H](C)CO)C(=O)c2cccc(NC(=O)CCCCCC(=O)Nc3ccccc3N)c2O[C@H]1CN(C)Cc1ccc(Cl)c(Cl)c1	/	-2	-87*
CC(C)CC#Cc1ccc([C@@H]2[C@H](CO)N3CCCCN(C(=O)NC4CCCC4)C[C@@H]23)cc1	31	19	-36
C[C@@H]1CN([C@@H](C)CO)C(=O)c2cccc(NC(=O)c3nc4ccccc4s3)c2O[C@H]1CN(C)C(=O)Nc1cccc2ccccc12	47	/	-94*
C[C@@H]1CN([C@H](C)CO)C(=O)Cc2cc(NC(=O)Cc3cn(C)c4ccccc34)ccc2O[C@H]1CN(C)Cc1ccc(-c2ccccc2)cc1	83	2	-18
COc1ccc(C#Cc2ccc([C@H]3[C@@H](CO)N4CCCCN(Cc5ccncc5)C[C@H]34)cc2)cc1	52	1	-83*
CCCC#Cc1ccc2c(c1)[C@@H]1[C@@H](CCN1S(=O)(=O)c1ccc(C)cc1)[C@@H](CO)N2C	93	-9	-59
C[C@H]1CN([C@@H](C)CO)C(=O)Cc2cc(NC(=O)Nc3ccc(F)cc3)ccc2O[C@H]1CN(C)C(=O)Nc1ccc(F)cc1	9	7	12
